From PubChem BioAssay (NCI) come the findings set out here.

Test systems include HCT-15 colon; HT29 colon; SNB-19 CNS; U251 CNS; PC-3 prostate; SK-MEL-5 melanoma; UACC-62 melanoma; LOX IMVI melanoma; SK-MEL-28 melanoma; EKVX NSCLC; UO-31 renal; TK-10 renal; ACHN renal; CAKI-1 renal; A498 renal; CCRF-CEM leukemia; MOLT-4 leukemia; SK-MEL-2 melanoma; SN12C renal.
What all share (assay): NCI-60 one-dose screen, 48 h (100 = growth as untreated, 0 = no growth, -100 = all killed)
What all share (conditions): 10 µM

This is part of a sample that, as a whole, favours compounds with a hit. Of some 83,000 tested, about 20% had one in any assay.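 Percent growth is the endpoint: 0 to 100 indicates growth inhibition (40 means 60% inhibition), 0 means no net growth, and negative values indicate cell death.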 Unmarked numbers belong to inactive results. Activity calls are given as the source filed them. The calls were made as follows: active = growth percent below 10; inactive = the rest.

As for `N#Cc1c(NC(=O)c2ccc(C(O)(C(F)(F)F)C(F)(F)F)cc2)sc2c1CCC(=O)C2`, the growth is -68.7% (active) in the experiment with HCT-15 colon; -34.5% (active) in the experiment with HT29 colon; -15.9% (active) with SNB-19 CNS; -91.1% (active) in the experiment with U251 CNS; -44.8% (active) with PC-3 prostate; -99.1% (active) in the experiment with SK-MEL-5 melanoma. Besides, the growth is -88.3% (active) in the experiment on UACC-62 melanoma; -96.4% (active) in the experiment on LOX IMVI melanoma; -87.1% (active) in the experiment on SK-MEL-28 melanoma; -89.6% (active) in the experiment on EKVX NSCLC; -98.8% (active) with UO-31 renal; 2.24% (active) in the experiment with TK-10 renal. Further, the growth in the experiment with ACHN renal is -98.3% (active); in the experiment with CAKI-1 renal, -68.9% (active); in the experiment on A498 renal, 13.6%; in the experiment with CCRF-CEM leukemia it was 1.92% (active); in the experiment on MOLT-4 leukemia it was -40.9% (active).

In the case of `COC[C@@H](CC(C)C)N=C1NC(=O)/C(=C/c2ccc3ncsc3c2)N1`, the growth in the experiment with HCT-15 colon was 1.92% (active); with HT29 colon, -14.7% (active); with SNB-19 CNS it was 11.5%; in the experiment with U251 CNS, 15.8%; in the experiment on PC-3 prostate it was 30.9%; in the experiment with SK-MEL-5 melanoma, -12.1% (active). Besides, the growth in the experiment on UACC-62 melanoma is 1.43% (active); with LOX IMVI melanoma it was 0.514% (active); with SK-MEL-2 melanoma it was -70.7% (active); in the experiment on EKVX NSCLC, 17.8%; in the experiment with SN12C renal, 13.6%; in the experiment with UO-31 renal, -12.7% (active). Besides, the growth is 27.8% with TK-10 renal; 6.22% (active) with ACHN renal; 4.39% (active) with CAKI-1 renal; -7.78% (active) with A498 renal; 11.1% in the experiment on MOLT-4 leukemia.

On to `O=C1Nc2ccc(Cl)cc2/C1=C/c1ccc(OCc2ccccn2)cc1`, for which the growth is 35.7% in the experiment with HCT-15 colon; 67.5% in the experiment with HT29 colon; 50.7% in the experiment on SNB-19 CNS; 23.7% in the experiment with U251 CNS; 62.1% with PC-3 prostate; 89.5% in the experiment with SK-MEL-5 melanoma. In addition, the growth with UACC-62 melanoma was 66.7%; in the experiment on LOX IMVI melanoma it was 56.5%; with SK-MEL-28 melanoma it was 100%; in the experiment with SK-MEL-2 melanoma, 111%; with EKVX NSCLC, 65.7%; in the experiment on SN12C renal, 44.5%. Also, the growth was 90.1% in the experiment with TK-10 renal; 57% in the experiment with ACHN renal; 61.6% in the experiment with CAKI-1 renal; 45.1% with A498 renal; 83.2% with CCRF-CEM leukemia; 46.8% in the experiment with MOLT-4 leukemia.

For the compound `O=C(Nc1ccc(I)cc1)Nc1nc2ccc([N+](=O)[O-])cc2s1`, the growth with HCT-15 colon is -100% (active); in the experiment on HT29 colon, -93.3% (active); with SNB-19 CNS, -94.3% (active); with U251 CNS, -94% (active); in the experiment on PC-3 prostate it was -75.7% (active); in the experiment with SK-MEL-5 melanoma, -100% (active). The growth was -98% (active) with UACC-62 melanoma; -100% (active) with LOX IMVI melanoma; -99% (active) with SK-MEL-28 melanoma; -93% (active) in the experiment with EKVX NSCLC; -97.7% (active) in the experiment on SN12C renal; -100% (active) in the experiment with UO-31 renal. Besides, the growth in the experiment on TK-10 renal is -92% (active); in the experiment on ACHN renal it was -100% (active); in the experiment with CAKI-1 renal, -100% (active); in the experiment on A498 renal, -91.6% (active); in the experiment with CCRF-CEM leukemia, -81.1% (active); with MOLT-4 leukemia it was -58.1% (active).

For `Cc1ccc(-c2nc(Nc3ccc(C)c(S(N)(=O)=O)c3)c3ccccc3n2)cc1`, the growth with HCT-15 colon is 50.7%; in the experiment with HT29 colon, 43.1%; with SNB-19 CNS, 91.4%; with U251 CNS, 18.6%; with PC-3 prostate it was 43.9%; in the experiment with SK-MEL-5 melanoma, 86.7%. Moreover, the growth is 87.8% with UACC-62 melanoma; 2.94% (active) in the experiment with LOX IMVI melanoma; 113% with SK-MEL-28 melanoma; 81.1% in the experiment with EKVX NSCLC; 69% in the experiment on SN12C renal; 85.9% with UO-31 renal. Further, the growth in the experiment on TK-10 renal is 120%; with ACHN renal, 64.1%; in the experiment with CAKI-1 renal, 91%; with A498 renal, 106%; with CCRF-CEM leukemia it was 85.1%; with MOLT-4 leukemia, 71.5%.

For `O=C(/C=C/Nc1ccccc1)c1ccc2c(c1)Nc1ccccc1S2`, the growth was 80.4% with HCT-15 colon; 90.4% in the experiment with HT29 colon; 36.3% in the experiment on SNB-19 CNS; 38% with U251 CNS; 78.5% in the experiment with PC-3 prostate; 96.7% with SK-MEL-5 melanoma. Also, the growth in the experiment with UACC-62 melanoma is 68.9%; in the experiment on LOX IMVI melanoma it was 79.9%; in the experiment on SK-MEL-28 melanoma it was 100%; in the experiment on SK-MEL-2 melanoma, 78.1%; with EKVX NSCLC, 81.4%; in the experiment on SN12C renal, 69.2%. For the same compound, the growth in the experiment with UO-31 renal is 93.1%; in the experiment on TK-10 renal, 96.2%; with ACHN renal, 84.3%; in the experiment with CAKI-1 renal, 91.5%; in the experiment with A498 renal it was 120%; in the experiment with CCRF-CEM leukemia, 94.2%. In addition, the growth in the experiment with MOLT-4 leukemia is 89.7%.

As to `CCOC(=O)c1sc(N/N=C(\C)c2ccc3c(c2)Nc2ccccc2S3)nc1C`, the growth in the experiment on HCT-15 colon is 5.74% (active); in the experiment on HT29 colon it was 30%; with SNB-19 CNS, 49.7%; in the experiment with U251 CNS it was 27.3%; with PC-3 prostate it was 21.9%; with SK-MEL-5 melanoma, 20.8%. The growth is 32.4% in the experiment on UACC-62 melanoma; -58.4% (active) in the experiment on LOX IMVI melanoma; 39.1% in the experiment on SK-MEL-28 melanoma; 10.7% with SK-MEL-2 melanoma; 26.1% in the experiment with EKVX NSCLC; 51.3% in the experiment with SN12C renal. Further, the growth was 29.4% in the experiment on UO-31 renal; 36.8% in the experiment with TK-10 renal; 16.9% in the experiment with ACHN renal; 32.2% in the experiment with CAKI-1 renal; 30.6% with A498 renal; 32.4% in the experiment on CCRF-CEM leukemia. In the experiment with MOLT-4 leukemia, the growth was 14.8%.

As to `CN(CCF)c1ccc(/C=C/C(=O)c2ccc(N)cc2O)cc1`, the growth in the experiment with HCT-15 colon is 49.8%; with HT29 colon, 42.8%; in the experiment with SNB-19 CNS, 84.1%; in the experiment with U251 CNS, 70.3%; with PC-3 prostate, 86.5%; in the experiment with SK-MEL-5 melanoma, 68.1%. The growth in the experiment on UACC-62 melanoma was 90.1%; in the experiment on LOX IMVI melanoma, 78.9%; with SK-MEL-2 melanoma it was 93%; in the experiment on EKVX NSCLC, 93.8%; with SN12C renal, 76.2%; with UO-31 renal, 53.2%. For the same compound, the growth in the experiment with TK-10 renal is 100%; in the experiment with ACHN renal, 79.3%; in the experiment on CAKI-1 renal, 60.4%; with A498 renal, 115%; in the experiment with CCRF-CEM leukemia, 60.8%; with MOLT-4 leukemia, 58%.

On to `CN(C)c1cccc2c(S(=O)(=O)Nc3cccc(-c4csc(NC(=O)CCCCCN5CCN(c6cc7c(cc6F)C(=O)N(C6CCC(=O)NC6=O)C7=O)CC5)n4)c3)cccc12` (configuration not stated), for which the growth with HCT-15 colon is 77.9%; in the experiment with HT29 colon, 92.3%; in the experiment with SNB-19 CNS, 92.8%; with U251 CNS it was 94.4%; with PC-3 prostate, 78.5%; with SK-MEL-5 melanoma it was 60.2%. Also, the growth was 83.1% with UACC-62 melanoma; 91.8% in the experiment with LOX IMVI melanoma; 104% in the experiment on SK-MEL-28 melanoma; 108% in the experiment with SK-MEL-2 melanoma; 80.8% with EKVX NSCLC; 85.8% in the experiment with SN12C renal. The growth in the experiment on UO-31 renal was 70%; in the experiment on TK-10 renal, 97.4%; in the experiment with ACHN renal, 97.8%; in the experiment with CAKI-1 renal, 79.4%; in the experiment on A498 renal, 95.7%; in the experiment on CCRF-CEM leukemia it was 66.3%.
